About 1,600 (39%) of roughly 4,100 compounds were called active. Inconclusive results (about 25%) are left out. The list shows a part of the results. Unmarked numbers belong to inactive results. The call rests on the fitted dose curve; in most records, active means well fitted inhibition curve with a large enough effect; inconclusive means small, poorly fitted or top-dose-only effect; inactive means no such curve, though single readings can be large or run the other way.

This note sets out measurements from PubChem BioAssay AID1347416 (National Center for Advancing Translational Sciences (NCATS), 2020).
On the % scale 0 is the no-effect control and ±100 the full control effect; potency means the concentration at half of the fitted maximal effect.

The assay in a line: qHTS Validation assay for Inhibitors of Plasmodium falciparum Dd2 growth in vitro. Further: nearly all actives have a fitted effect of over 70% in size. To be noted: P. falciparum Dd2 in RBCs, SYBR Green growth, 72 h; series mostly up to 28.7 µM; activity change, negative = inhibition: at the top concentration. The source says:
Malaria, a parasitic disease spread to humans through the bite of a Plasmodium infected Anopheles mosquito, continues to be a global health burden affecting millions of people, with an estimated 228 million cases and 405,000 deaths in 2018. Concerns about safety and limitations of current antimalarial treatments strongly emphasize the need to develop new therapeutic options. The scarce number of chemotypes and validated drug targets with efficacy against the liver stage, have hindered development of new antimalarials. To address this, a chemoprophylactic drug discovery effort was conducted through a combined phenotypic high-throughput asexual blood stage and liver stage screen, providing a robust foundation to identify liver-stage active lead chemotypes. Compounds were initially screened against Plasmodium falciparum Dd2 strain parasites using a in vitro SYBRGreen-1 based 72 hr proliferation assay to identify novel chemotypes to advance to liver stage assays. NIH/NCATS Early Translation Branch Assay Submitter (PI): Anton Simeonov Ph.D.
[…] Assay Protocol: PROTOCOL TABLE (as described by Inglese et al., 2007) SEQUENCE No. (e.g., 1, 2, 3, etc.); PARAMETER (e.g., Cells, Incubation, Reagent, etc.); VALUE; DESCRIPTION SEQUENCE, Parameter, Description 1; Reagent; 3 uL complete malaria growth medium, 1536 TC treated Black clear bottom plate 2; Controls; 23 nL positive control artesunate (300 nM final) to column 1; Neutral control DMSO to columns 2-4 3; Compound; 23 nL of compounds in dose response concentration (29 uM to 0.5 nM final) 4; Reagent; 5 uL malaria infected red blood cells (2.5% hematocrit final, 0.3% parasitemia 5; Time; 72 hours at 37C (5% O2, 5% CO2, 90% N2; 95% Rh) 6; Reagent; 2 uL lysis buffer/SYBRGreen-1, 25 sec shake immediately following dispense 7; Time; ~16 hours at 37C (5% O2, 5% CO2, 90% N2; 95% Rh) 8; Detector; EnVision (PerkinElmer) bottom read at 485/14nm excitation and 535/25 nm emission NOTES (numbers refer to sequence above): 1; Complete Malaria Growth Media: 1X RPMI-1640 w/L-glutamine, 5.5g/L Albumax II, 367 uM Hypoxanthine, 25 mM HEPES, 0.25% Sodium Bicarbonate, 35 uM Gentamicin sulfate 2; Controls were added using the Kalypsis Pintool (Wako USA) equipped with 1536 pinhead 3; Compounds were added in a 7-point, titration with a high final concentration of 29 uM by Pintool from seven inter-plate titrations of library plates and two DMSO control plates at the beginning and end (see Yasgar et al., 2008). 4; Red blood cells infected with Plasmodium falciparum Dd2 parasites were used. 6; Lysis buffer: 20 mM Tris-HCl, 10 mM EDTA, 0.16% Saponin, 1.6% Triton-X, 10X SYBR Green. REFERENCE: Inglese J, Shamu CE, Guy RK. 2007. Reporting data from high-throughput screening of small-molecule libraries. Nat Chem Biol. doi:10.1038/nchembio0807-438 Yasgar A, Shinn P, Jadhav A, Auld D, Michael S, Zheng W, Austin CP, Inglese J, Simeonov A. 2008. Compound Management for Quantitative High-Throughput Screening. J Lab Autom 13:79-89. doi:10.1016/j.jala.2007.12.004
(In general: qHTS replaces the single test concentration by a dilution series.)
On to `CC(C)[C@@H]1CN(C(=O)CCn2ccc(=O)[nH]c2=O)C[C@H]1NS(C)(=O)=O`, for which the “activity change, negative = inhibition” value was 59.1%.
`CC(C)Cn1c(-c2ccco2)nc2c(c(=O)c3ccccc3n2C)c1=O`: the Potency was 9.44 µM (active).
Regarding `CN1CCOc2c(C(=O)NCCc3cnc[nH]3)cc(-c3ccc(N4CCOCC4)cc3)cc21`, the “activity change, negative = inhibition” value is -1.23%.
Take `Cc1ccc(CN(C)C(=O)c2cc(COc3ccc(F)cc3Cl)on2)o1`: the “activity change, negative = inhibition” value is 20.9%.
As to `COc1ccc(CNC[C@H]2COCc3nc4cc(C(F)(F)F)ccc4n32)cn1`, the “activity change, negative = inhibition” value is 14.2% [at 43.1 µM].
As to `O=C1CC(c2ccccc2)N(Cc2ccncc2)CCCN(C(=O)Nc2ccccc2F)CCN1` (stereo not given), the Potency was 1.68 µM (active).
As for `CN(CCc1ccccn1)c1ccc(-c2nc(COc3ccccc3)no2)cn1`, the “activity change, negative = inhibition” value is -8.59%.
The same measure, in the same setting: the same measure for `CCc1nc2c(c(-c3ccc(Cl)cc3)n1)CCN(CC1CCCCC1)CC2`: -2.24%; for `COc1ccc(C(=O)Nc2cccc(-c3nnc4n3CCCC4)c2)cc1F`: -19%.
As for `CC(C)(C)c1cnc([C@@H]2COCCN2Cc2ccccc2O)[nH]1`, the Potency is 13.7 µM (active).
As to `O=C1Nc2ccccc2C12Nc1ccccc1-c1nc3ccccc3n12` (stereo not given), the Potency is 6.68 µM (active).
Consider `Cc1ccc(C(=O)NCc2nnc3c(-c4nc(C(C)C)no4)cccn23)cc1`, for which the “activity change, negative = inhibition” value is -1.73%.
For `O=C(Nc1ncccc1O)c1ccc(NS(=O)(=O)c2ccc3[nH]c(=O)[nH]c3c2)cc1`, the Potency is 0.422 µM (active).
For `COc1ccc(-c2noc(-c3cccn3CC(=O)Nc3cccc(Cl)c3C)n2)cc1F`, the “activity change, negative = inhibition” value is 8.36%.
For `O=C(CN1CCN(S(=O)(=O)N2CCCC2)CC1)NCc1ccccc1F`, the “activity change, negative = inhibition” value is 35.8%.
Consider `Cc1ccccc1-c1nccn2c(C3CN(Cc4ccccc4O)C3)ncc12`, for which the Potency is 5.44 µM (active).
Turning to `COc1ccc([S+](=O)([O-])N2CCC(N3Cc4cccn4C3=O)CC2)cc1`, the “activity change, negative = inhibition” value is 34.9%.
Take `CCC(C)NC(=O)c1cc2c(Cl)nc3ccc(C)cc3c2s1` (stereo not given): the “activity change, negative = inhibition” value was -5.46%.
Same read-out and setting: the same measure for `COC(=O)c1nn(-c2ccc3c(c2)CCN3C(C)=O)cc1O`: 45.4%.
Consider `O=C(CC[C@@H]1CNC(=O)[C@@H]2C[C@H](NC(=O)Nc3cccc(Cl)c3)CN12)NCc1cccnc1`, for which the “activity change, negative = inhibition” value was 18.7%.
As to `Cc1ccc(NC(=O)Cn2c(-c3ccccc3)nc(C)c(CCO)c2=O)cc1Cl`, the Potency is 10.6 µM (active).
The same measure, in the same setting: the same measure for `COc1ccc(C)cc1NCc1cc(=O)oc2cc(-c3ccccc3)c(O)cc12`: 5.31 µM (active); for `O=C(Nc1ccc([N+](=O)[O-])cc1)Nc1ccc(OC(F)F)c(Cl)c1`: 2.66 µM (active).
For the compound `CCN(CC)CCCNC(=O)c1ccc2c(c1)N(Cc1c(F)cccc1Cl)C(=O)c1ccccc1S2`, the Potency is 0.944 µM (active).
For `O=C1N(c2ccccc2C(F)(F)F)O[C@@]1(c1ccccc1)C1CCCC1`, the Potency is 2.99 µM (active).
For `COc1cccc(NC(=O)Nc2cccc(C(=O)O)c2)c1`, the “activity change, negative = inhibition” value is 27.9%.
With `CCc1ccc(S(=O)(=O)Nc2cc(-c3cn4ccccc4n3)ccc2C)cc1`, the “activity change, negative = inhibition” value was -25.2%.
Turning to `COc1ccc(C(CCN2CCCCC2)c2c(O)cc(OC)cc2OC)cc1` (stereo not given), the Potency is 1.33 µM (active).
On to `CCn1cc(CN2CCN(C(=O)c3ccsc3)CC2)ccc1=O`, for which the “activity change, negative = inhibition” value was 38.8%.
Consider `Cc1ccc(Sc2ccc(N3CCCC(C(=O)Nc4ccc(F)c(Cl)c4)C3)nn2)cc1` (stereo not given), for which the “activity change, negative = inhibition” value is -3.9%.
With `CC(=O)c1cccc(NS(=O)(=O)c2cc(-c3cnc(C4CC4)o3)ccc2C)c1`, the “activity change, negative = inhibition” value is 8.42%.
With `O=c1cc(Nc2ccc3c(c2)OCCO3)[nH]c(=O)n1C1CCCCC1`, the “activity change, negative = inhibition” value is -0.988%.
The same measure, in the same setting: the same measure for `COc1cccc(-c2noc(CCCc3nc(-c4cccnn4)no3)n2)c1`: 48.1%.
`COc1cc(-c2ccnc3nc(Cc4ccc(F)cc4)nn23)cc(OC)c1OC`: the “activity change, negative = inhibition” value was -11.8%.
For the compound `O=C1NC(=NC2CCCCC2)C2(CCN(Cc3ccccc3)C2)N1c1cc(F)cc(F)c1` (stereo not given), the Potency was 4.22 µM (active).
Same read-out and setting: the same measure for `CCCCC(=O)Nc1nc(C)c(-c2csc(Nc3cc(OC)ccc3OC)n2)s1`: 9.44 µM (active).
As to `COc1ccc(-n2nc(C3CCN([S+](=O)([O-])c4cccc(C(F)(F)F)c4)CC3)[nH]c2=O)cc1`, the “activity change, negative = inhibition” value is 0%.
As to `CCOC(=O)c1c(C)[nH]c(C)c1S(=O)(=O)N1CCN(c2cccc(C(F)(F)F)c2)CC1`, the “activity change, negative = inhibition” value was 19.3%.
As to `CN1CCCCC(CC(=O)NCCc2ccccc2)C1=O` (stereo not given), the “activity change, negative = inhibition” value was 19.6%.
Regarding `CCOc1ccc2[nH]c3c(NCCN(C)C)ncnc3c2c1`, the Potency was 16.8 µM (active).
Turning to `Cc1cccn2c(=O)c3cc(C(=O)NC4CCCC4)c(=N)n(CCc4ccccc4)c3nc12`, the Potency is 1.88 µM (active).
As for `CCc1cccc2c(C(CC(=O)N3CCC(C)CC3)c3cccc(C)c3)c[nH]c12` (stereo not given), the Potency is 4.73 µM (active).
For `O=C(Cn1c(=O)c2cccn2c2cccnc21)NCc1ccccc1F`, the “activity change, negative = inhibition” value is 21.9%.
On to `Cc1nn(C)cc1CN1CCC(O)(c2ccccc2)[C@H](N2CCCC2)C1` (stereo not given in full), for which the “activity change, negative = inhibition” value was -28.5%.
Regarding `COc1ccccc1NS(=O)(=O)c1cc(NC(=O)c2cccc(S(=O)(=O)N(C)C)c2)ccc1N1CCOCC1`, the Potency is 7.5 µM (active).
Consider `CNC(=O)[C@@H]1C[C@H](n2cc(CN(C)C(=O)NCC3CCCCC3)nn2)CN1`, for which the “activity change, negative = inhibition” value is 63.7%.
Turning to `CCOCc1cc(CN2CCN(c3ccccc3OC)CC2)c(O)c2ncccc12`, the Potency is 5.96 µM (active).
Consider `Cc1cc(NCc2ccco2)nc2cc(O)ccc12`, for which the Potency is 6.68 µM (active).
As to `Cc1ccc([S+](=O)([O-])N2CCC3(CCN(Cc4cccs4)c4ccccc4O3)CC2)cc1`, the Potency was 18.8 µM (active).
With `COc1cc(C2Nc3ccc4ccccc4c3C3=C2C(=O)CC(C)(C)C3)ccc1OC(C)C(=O)O` (stereo not given), the Potency is 6.68 µM (active).
As for `C/C(=N\OCc1cccc(C(=O)O)c1)c1ccc(Cl)cc1`, the “activity change, negative = inhibition” value is 6.57%.
Take `CCCN1CCc2[nH]cnc2C12CCN(C(=O)c1ccc(CSC)o1)CC2`: the “activity change, negative = inhibition” value was 0%.
For `CCOc1ccc(NC(=O)c2ccc3c(c2)N(C)C2CCCN2C3=O)cc1` (stereo not given), the “activity change, negative = inhibition” value was 0%.
For `COc1ccc(NC(=O)c2ccc(-c3nnc4ccc(NC(=O)C5CC5)cn34)cc2)cc1`, the Potency was 2.66 µM (active).
Take `COc1ccc(NC2=C(c3ccc(OC)cc3)C(=O)c3ccccc32)cc1`: the Potency was 5.96 µM (active).
As to `COc1ccccc1CNC(=O)c1cc2c(s1)CCN(C(=O)c1ccc(C)cc1)C2`, the “activity change, negative = inhibition” value was -15.5%.
Same read-out and setting: the same measure for `COc1ccc(C(=O)NCc2nnc3ccc(-c4ccc(Cl)cc4)nn23)cc1F`: 1.75%.
As for `CCOC(=O)c1c(CN2CCN(CCO)CC2)n(-c2ccccc2)c2cc(Br)c(O)cc12`, the Potency was 5.96 µM (active).
For the compound `CN1C(=O)C2(CCN(C(=O)c3ccn(C(C)(C)C)c3)CC2)c2ccccc21`, the “activity change, negative = inhibition” value is -35.1%.
As for `CCOC(=O)c1cccc(NC(=O)CCn2c(-c3ccc(F)cc3)cc(C(=O)OCC)c2C)c1`, the Potency was 0.075 µM (active).
